Source: PubChem (National Center for Advancing Translational Sciences (NCATS))
BAZ2B block: BAZ2B (human) inhibition; AlphaScreen BAZ2B-H3K14Ac peptide displacement; Potency, µM (top dose mostly 114 µM), for inactives: top-dose activity change, negative = inhibition, usual class: inhibitors; actives 4.4% (n = 360,000); AID 504333; also: % is scaled to controls: 0 for no effect and ±100 for the full control effect; nearly all actives have a fitted effect of over 60% in size
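Inhibition is scored as reduced AlphaScreen emission. The BAZ2B/b-H3(5-23)K14Ac complex (50 nM each) in PBS pH 7.4, 0.01% Tween-20 meets compound (up to 110 uM) for 30 min at RT before bead addition.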
HP1b binding inh: inhibitors of HP1-beta chromodomain binding to methylated histone tails; P83916; AlphaScreen HP1-beta / biotin-H3K9me3 peptide binding; Potency, µM (doses to about 114 µM), for inactives: at the top dose activity change, negative = inhibition, most hits filed as inhibitors; actives 0.56% (n = 390,000); AID 540317; also: nearly all actives have a fitted effect of over 70% in size
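AlphaScreen: HP1-beta (50 nM) preformed 30 min with biotin-H3(1-18)K9me3 peptide (50 nM) in PBS pH 7.4, 0.01% Tween-20. Compound added for 30 min at RT, then streptavidin donor/nickel chelate acceptor beads (10 ug/mL) for 30 min.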
TDP1 block: TDP1 (human) enzyme inhibition; recombinant TDP1, AlphaScreen DNA substrate cleavage; Q9NUW8; Potency, µM (doses to about 130 µM), for the others: top-dose activity change, negative = inhibition, hits mostly inhibitors; actives 0.28% (n = 350,000); also: % is scaled to controls: 0 for no effect and ±100 for the full control effect; nearly all actives have a fitted effect of over 40% in size
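AlphaScreen read-out: signal falls as enzyme removes the 3' tyrosine-FITC from a 5'-biotinylated DNA oligo (15 nM, 5 min, RT). Enzyme was E. coli-made recombinant Tdp1 at 1 nM, exposed to compound for 15 min beforehand; beads 10 ug/ml, 10 min.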
Sfp inh: inhibitors of Bacillus subtilis Sfp phosphopantetheinyl transferase; Q9F4F7; Biochemical Sfp PPTase activity, qHTS; Potency, µM, for inactives: largest response in the series, negative = inhibition, most hits filed as inhibitors; actives 3.5% (n = 310,000);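 also: the enzyme is Sfp with the accession as filed and its product quenches rhodamine fluorescence; 0% = enzyme reaction without inhibitor and -100% = no enzyme wells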
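With Hepes-Na pH 7.6 buffer containing 10 mM MgCl2, Sfp (15 nM) modified BHQ-2-YbbR (12.5 uM) using rhodamine-CoA (5 uM). Two reads 30 minutes apart at 525/598 nm yielded each well's rate.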
G9a inh: inhibitors of human histone lysine methyltransferase G9a | Q96KQ7 | G9a H3K9 monomethylation, AlphaScreen, 2 h | Potency, µM (top dose mostly 102 µM), without a hit: top-dose activity, negative = inhibition, usual class: inhibitors | actives 8.8% (n = 350,000) | AID 504332; also: % is scaled to controls: 0 for no effect and ±100 for the full control effect; nearly all actives have a fitted effect of over 75% in size
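G9a (20 nM) preincubated 15 min RT with compounds, then 500 nM biotinylated H3K9 peptide and 20 uM SAM added; 2 h RT reaction. Monomethyl-H3K9 product detected by AlphaScreen with anti-H3K9me1 antibody, streptavidin donor and anti-rabbit IgG acceptor beads.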
JMJD2A Tudor: blocks the human JMJD2A Tudor domain; AID 504339; Potency, µM (doses to about 114 µM), for inactives: top-dose activity change, negative = inhibition, most hits filed as inhibitors; AlphaScreen JMJD2A-Tudor / H3K4me3 peptide binding; actives 4.4% (n = 390,000); also: % is scaled to controls: 0 for no effect and ±100 for the full control effect; nearly all actives have a fitted effect of over 50% in size
An asterisk follows results filed as active; ? = inconclusive; nt = no result given; ! = a repeat was not active; [ ] = dose if it differs, or a comment. This is a sample that favours compounds with a hit; in the whole collection about 12% have one here. Calls follow the shape of the dose curve; as a rule, active = well fitted curve in the direction sought with a large enough effect; inconclusive = small, poorly fitted or top-dose-only effect, or another doubt; inactive = no such curve, though single readings can be large; an effect the other way counts as inactive or inconclusive. Potency is read from the fitted curve at half-maximal effect.

SMILES	BAZ2B block	HP1b binding inh	TDP1 block	Sfp inh	G9a inh	JMJD2A Tudor
C[C@@H](N)C(=O)O	nt	nt	-2%	?	35%[59 µM]	nt
CCOC(=O)Cc1csc(NC(=O)c2ccc(NC(C)=O)cc2)n1	-37%	16%	0%	-9%	?	20µM*
CN(CCO)CCOCCOc1cccc2ccccc12	nt	?	-5%	?	?	10µM*
Cc1ccc(-c2n[nH]c(=S)n2/N=C\c2ccco2)cc1	-9%	8%	6%	?	0.89µM*	25µM*
Cn1nnnc1SC(C(=O)Nc1cccc(C(F)(F)F)c1)c1ccccc1 (centres undefined)	5%	33%	0%	10%	?	-16%
NCC1O[C@@H](OC2C(N)C[C@H](N)[C@@H](O[C@H]3OC(CO)C(O)C(N)C3O)C2O)C(N)C(O)C1O (some centres undefined)	nt	nt	7%[56.1 µM]	0%	-5%[2.33 µM]	nt
CCOc1ccc(N2C(=O)c3ccccc3NC2(C)CC)cc1 (centres undefined)	9%	22%	0%[56.1 µM]	nt	7%[2.33 µM]	-6%
NC(=O)c1ccsc1NC(=O)c1ccc(S(=O)(=O)N2CCCc3ccccc32)cc1	?	13%	-1%	6%	50µM*	-34%
Cc1ccc(N=C2c3ccccc3C(=O)C2[N+](=O)[O-])cc1C (centres undefined)	-27%	17%	2%	5%	40µM*	-27%
CCO[Si](CCCN)(OCC)OCC	nt	nt	13%	nt	nt	nt
NC(=S)NN=C1CCC2(CCCCC2)CC1	nt	18%	nt	nt	nt	-16%
O=C(CN1CCN(S(=O)(=O)c2ccc(Cl)cc2)CC1)Nc1ccc2c(c1)OCCO2	-7%	8%	4%	16%	50µM*	-18%[11.4 µM]
CC1(COc2ccc(CC3SC(=O)NC3=O)cc2)CCCCC1 (centres undefined)	nt	nt	5%	14%	-35%[12.7 µM]	nt
CC(C)OCCCNC(=O)CN1C(=O)CSc2ccc(S(=O)(=O)N3CCOCC3)cc21	-3%	1%	8%	nt	-3%[59 µM]	-11%
Cn1c2ccccc2c(=O)c2c(=O)n(-c3ccc(F)cc3)c(-c3cccs3)nc21	-3%	22%	4%	-4%	nt	-22%
O=C(O)CSc1c2c(nc3cc(C(=O)Nc4cccc(C(F)(F)F)c4)ccc13)CCC2	71µM*	17%	1%	-24%	40µM*	79µM*
CCc1ccccc1NC(=O)COCc1cc(-c2ccco2)on1	-7%	3%	0%	nt	?	-15%
COc1ccc(C(=O)/C=C/c2cn(CC(O)CN3CCc4ccccc43)c3ccccc23)cc1OC (centres undefined)	10µM*	-32%	10%	nt	?	20µM*
CN(C)CCCN(C(=O)c1ccc(S(=O)(=O)N(C)C2CCCCC2)cc1)c1nc2ccc(F)cc2s1	?	-10%	6%	-20%	45µM*	?
CN1CCN(c2ncc3c(n2)CCN(Cc2ccc(Br)s2)C3)CC1	-28%	11%	-1%	nt	-6%[12.7 µM]	79µM*
O=c1ccsn1Cc1ccccc1	56µM*	?	14%	0.63µM*	?	40µM*
COc1ccc(NC(=O)Nc2nnc(Cc3ccc(F)cc3)s2)cc1	-1%	-1%	nt	4%	4%	-13%
Cc1ccc(C(=O)NCCCNCCCNC(=O)c2ccc(C)nc2)cn1	4%	39%	-8%[56.1 µM]	-2%	15%[59 µM]	-4%
Cc1nc2cnc(N3CCN(C)CC3)nc2n(CCc2ccccc2)c1=O	nt	nt	nt	4%	-4%[0.501 µM]	nt
Cc1cccc(NC(=O)C2C3C=CC(O3)C2C(=O)O)c1 (centres undefined)	4%	nt	nt	3%	28µM*	nt
Cc1ccc(S(=O)(=O)N2CCc3c2cc([N+](=O)[O-])cc3[N+](=O)[O-])cc1	?	?	nt	-8%	-12%[2.33 µM]	32µM*
